# Laboratory results as given in ChEMBL document CHEMBL5606458, “ASAP - ZIKV NS2B-NS3 protease fluorescence single point” (2024).
# Hit rate of the full screen: of about 2,700 compounds, about 160 (5.9%) showed an effect of 50% or more. Shown is part of a subset that was picked to be rich in strong results.
# Target: Nonstructural protein 3 (Zika virus) (UniProt A0A024AXB9)
# [1] = PRVABC59, Concentration 15.0 uM, Number of replicates 1.0
# [2] = PRVABC59, Concentration 50.0 uM, Number of replicates 1.0
# Nonstructural protein 3 (Zika virus), sequence (A0A024AXB9 as listed by the source): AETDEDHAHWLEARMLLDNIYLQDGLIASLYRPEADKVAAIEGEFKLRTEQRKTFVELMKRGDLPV
compound,measurement,setting,value
O=C(Nc1nc2[nH]cnc2c(=O)[nH]1)c1cc(Cl)ccc1NS(=O)(=O)c1ccc(Oc2ccccc2Cl)cc1,inhibition,[1],21.9%
CN(C)Cc1ccc(NCc2ccc(N3CCN(C)CC3)cc2)nc1,inhibition,"PRVABC59, Concentration 49.5 uM, Number of replicates 2.0, Standard deviation 0.4640657991367188 %",-2.39%
same,inhibition,"PRVABC59, Concentration 99.01 uM, Number of replicates 2.0, Standard deviation 0.7284754441158133 %",-1.05%
same,inhibition,"PRVABC59, Concentration 198.0 uM, Number of replicates 2.0, Standard deviation 0.8166119221974307 %",1.21%
O=Cc1ccc(N2CCC(C(=O)Nc3c(Cl)cccc3[N+](=O)[O-])CC2)cc1,inhibition,[2],21.7%
CN1CCN(c2ccc(CNS(=O)(=O)c3ccc(C(N)=O)cc3)cc2)CC1,inhibition,"PRVABC59, Concentration 49.5 uM, Number of replicates 2.0, Standard deviation 3.1298940912505486 %",-2.93%
same,inhibition,"PRVABC59, Concentration 99.01 uM, Number of replicates 2.0, Standard deviation 2.0491409994990377 %",-9.18%
CC(C)N(Cc1cnn(C)c1)C(=O)c1cc(Cl)ccc1NS(=O)(=O)c1ccc(Oc2ccccc2Cl)cc1,inhibition,[1],21.9%
CN(C(=O)c1cc(Cl)ccc1NS(=O)(=O)c1ccc(Oc2ccccc2Cl)cc1)[C@H]1CCN(Cc2ccccc2)C1,inhibition,[1],18.4%
CCc1cccc2[nH]c(C(=O)N3C[C@H](n4cc(CO)nn4)CCC3(C)C)cc12,inhibition,"PRVABC59, Concentration 49.5 uM, Number of replicates 2.0, Standard deviation 1.345657751466366 %",1.61%
same,inhibition,"PRVABC59, Concentration 99.01 uM, Number of replicates 2.0, Standard deviation 0.921351350459793 %",4.33%
same,inhibition,"PRVABC59, Concentration 198.0 uM, Number of replicates 2.0, Standard deviation 1.6164058188461652 %",5.38%
O=C(NCC[C@H](O)c1ccccc1)c1cc(Cl)ccc1NS(=O)(=O)c1ccc(Oc2ccccc2Cl)cc1,inhibition,[1],38.9%
COc1ccc(S(=O)(=O)N[C@H]2CC[C@H](C(=O)Nc3nc4ccccc4s3)CC2)cc1,inhibition,"PRVABC59, Concentration 49.5 uM, Number of replicates 2.0, Standard deviation 1.516279405300169 %",4.79%
same,inhibition,"PRVABC59, Concentration 99.01 uM, Number of replicates 2.0, Standard deviation 2.0429029287446374 %",5.82%
same,inhibition,"PRVABC59, Concentration 198.0 uM, Number of replicates 2.0, Standard deviation 2.7145967477005732 %",5.18%
O=Cc1ccc(N2CCC(C(=O)N3CCC[C@H]3c3cccc(F)c3)CC2)cc1,inhibition,[2],24.6%
Cc1cc(CO)c2cccc(NC(=O)C3CC(N)C3)c2n1 (centres undefined),inhibition,"PRVABC59, Concentration 49.95 uM, Number of replicates 2.0, Standard deviation 0.17303270644971713 %",56.1%
same,inhibition,"PRVABC59, Concentration 99.9 uM, Number of replicates 2.0, Standard deviation 0.6659229038704304 %",84.7%
Cc1cc(CO)c2cccc(NC(=O)[C@@H]3CCCC[C@H]3C(=O)O)c2n1,inhibition,"PRVABC59, Concentration 49.95 uM, Number of replicates 2.0, Standard deviation 1.6258787445174738 %",3.41%
same,inhibition,"PRVABC59, Concentration 99.9 uM, Number of replicates 2.0, Standard deviation 1.31977157857946 %",10.8%
Cc1cc(CO)c2cccc(NC(=O)C3CNC3)c2n1,inhibition,"PRVABC59, Concentration 99.9 uM, Number of replicates 2.0, Standard deviation 0.20878200053144555 %",-2.49%
Cc1cc(CO)c2cccc(NC(=O)CNC3CC3)c2n1,inhibition,"PRVABC59, Concentration 49.95 uM, Number of replicates 2.0, Standard deviation 1.7513317050958486 %",17.8%
same,inhibition,"PRVABC59, Concentration 99.9 uM, Number of replicates 2.0, Standard deviation 1.7111876748261923 %",28.9%
Cc1cc(CO)c2cccc(NC(=O)C3CCN(C)CC3)c2n1,inhibition,"PRVABC59, Concentration 49.95 uM, Number of replicates 2.0, Standard deviation 2.9039680698338874 %",1.89%
same,inhibition,"PRVABC59, Concentration 99.9 uM, Number of replicates 2.0, Standard deviation 2.0814932575907883 %",29.5%
Cc1cc(CO)c2cccc(NC(=O)C3CCC(CN)CC3)c2n1 (centres undefined),inhibition,"PRVABC59, Concentration 49.95 uM, Number of replicates 2.0, Standard deviation 1.4301713707436838 %",93.7%
same,inhibition,"PRVABC59, Concentration 99.9 uM, Number of replicates 2.0, Standard deviation 0.5018131910126516 %",92.3%
Cc1cc(CO)c2cccc(NC(=O)C3CCC(N)CC3)c2n1 (centres undefined),inhibition,"PRVABC59, Concentration 49.95 uM, Number of replicates 2.0, Standard deviation 0.4998117214705663 %",93.2%
same,inhibition,"PRVABC59, Concentration 99.9 uM, Number of replicates 2.0, Standard deviation 0.37327676699721984 %",95.4%
Cc1cc(CO)c2cccc(CC(=O)N3CCC(CN)CC3)c2n1,inhibition,"PRVABC59, Concentration 49.95 uM, Number of replicates 2.0, Standard deviation 0.5547725606279245 %",25.3%
same,inhibition,"PRVABC59, Concentration 99.9 uM, Number of replicates 2.0, Standard deviation 0.00508999060096365 %",39.1%
Cc1cc(CO)c2cccc(NC(=O)[C@@H]3C[C@@H](O)CN3)c2n1,inhibition,"PRVABC59, Concentration 49.95 uM, Number of replicates 2.0, Standard deviation 2.1728568355691875 %",17%
same,inhibition,"PRVABC59, Concentration 99.9 uM, Number of replicates 2.0, Standard deviation 5.153634365263829 %",23.7%
CCCCCN(CCCCC)C(=O)C1CCN(c2ccc(C=O)cc2)CC1,inhibition,[2],26.1%
O=Cc1ccc(N2CCC(C(=O)Nc3c(F)cc(F)cc3Cl)CC2)cc1,inhibition,[2],23.6%
COc1cc2c(cc1NC(=O)c1cc(Cl)ccc1NS(=O)(=O)c1ccc(Oc3ccccc3Cl)cc1)oc1ccccc12,inhibition,[1],36.2%
O=C(Nc1ncccc1C(F)(F)F)c1cc(Cl)ccc1NS(=O)(=O)c1ccc(Oc2ccccc2Cl)cc1,inhibition,[1],25.1%
Cn1cc(NC(=O)c2cccc3ncccc23)cn1,inhibition,"PRVABC59, Concentration 49.5 uM, Number of replicates 2.0, Standard deviation 3.392303236065074 %",-6.29%
same,inhibition,"PRVABC59, Concentration 99.01 uM, Number of replicates 2.0, Standard deviation 4.211868261497117 %",-5.3%
same,inhibition,"PRVABC59, Concentration 198.0 uM, Number of replicates 2.0, Standard deviation 3.7498965706755105 %",-3.61%
O=Cc1ccc(N2CCC(C(=O)N3CCN(CCOCCO)CC3)CC2)cc1,inhibition,[2],21.2%
COc1ccc([C@H](C)NC(=O)c2cc(Cl)ccc2NS(=O)(=O)c2ccc(Oc3ccccc3Cl)cc2)cc1,inhibition,[1],35.3%
O=Cc1ccc(N2CCC(C(=O)Nc3ccc(Cl)nc3Cl)CC2)cc1,inhibition,[2],20.5%
